Where “and” joins values, the source holds several entries; their conditions need not be identical. Identical values can stand only once. About 83,000 compounds went through this panel and 20% of them were active in at least one assay; those are over-represented in the sample as a whole.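 Single-dose data. Exposure time 48 hours. Values below 10 considered active.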 Calls of active or inactive are those of the source.

From PubChem BioAssay (NCI) come the findings set out here.

Test systems include SK-MEL-2 melanoma; EKVX NSCLC; SN12C renal; UO-31 renal; TK-10 renal; ACHN renal; CAKI-1 renal; A498 renal; CCRF-CEM leukemia; MOLT-4 leukemia; SR leukemia; RPMI-8226 leukemia; OVCAR-8 ovarian; OVCAR-5 ovarian; OVCAR-4 ovarian; SK-OV-3 ovarian; IGROV1 ovarian; OVCAR-3 ovarian; HS 578T breast; NCI/ADR-RES ovarian.
Holding throughout (test): NCI-60 one-dose screen, 48 h (100 = growth as untreated, 0 = no growth, -100 = all killed)
Holding throughout (settings): 10 µM unless noted

As to `COc1cc(C=O)ccc1Oc1nc(Nc2ccc(F)cc2)nc(N(C)C)n1`, the growth was 62.6% (inactive) and 85.2% (inactive) in the assay on SK-MEL-2 melanoma; 76.9% (inactive) and 60.4% (inactive) in the assay on EKVX NSCLC; 92.2% (inactive) and 58.5% (inactive) in the assay on SN12C renal; 67.6% (inactive) and 48.7% (inactive) with UO-31 renal; 84.2% (inactive) and 86.8% (inactive) in the assay on TK-10 renal; 105% (inactive) and 63.3% (inactive) in the assay on ACHN renal. For the same compound, the growth with CAKI-1 renal is 69.2% (inactive) and 58.3% (inactive); with A498 renal, 98.6% (inactive) and 123% (inactive); in the assay on CCRF-CEM leukemia, 86.1% (inactive) and 18.1% (inactive); with MOLT-4 leukemia it was 73.1% (inactive) and 23.8% (inactive); in the assay with SR leukemia, 70.9% (inactive) and 6.2% (active); in the assay on RPMI-8226 leukemia, 60% (inactive) and 67% (inactive). Moreover, the growth with OVCAR-8 ovarian was 85.3% (inactive) and 56.7% (inactive); in the assay on OVCAR-5 ovarian, 100% (inactive) and 105% (inactive); in the assay on OVCAR-4 ovarian, 56.4% (inactive) and 47.8% (inactive); in the assay on SK-OV-3 ovarian, 87.6% (inactive) and 122% (inactive); in the assay on IGROV1 ovarian it was 96.7% (inactive) and 49.3% (inactive); in the assay on OVCAR-3 ovarian it was 62.1% (inactive) and 78.7% (inactive). Further, the growth in the assay with HS 578T breast was 85.5% (inactive) and 41.5% (inactive); in the assay with NCI/ADR-RES ovarian, 81.7% (inactive) and 54.3% (inactive).

For the compound `COc1cc(/C=C/C(=O)c2cnn(-c3cc(=O)[nH]c4ccc(Cl)cc34)c2C)cc(OC)c1OC`, the growth is -80.6% (active) in the assay on SK-MEL-2 melanoma; -4.28% (active) in the assay on EKVX NSCLC; 0.0215% (active) with SN12C renal; -72.6% (active) in the assay on UO-31 renal; 0.154% (active) with TK-10 renal; -35.4% (active) with ACHN renal. The growth in the assay on CAKI-1 renal was -68.4% (active); in the assay on A498 renal it was -21.5% (active); in the assay with CCRF-CEM leukemia, -16.7% (active); in the assay with MOLT-4 leukemia it was -10.9% (active); in the assay on SR leukemia, -11.6% (active); in the assay with RPMI-8226 leukemia, -31.7% (active). Further, the growth in the assay on OVCAR-8 ovarian was -0.426% (active); in the assay on OVCAR-5 ovarian, -52.3% (active); in the assay with OVCAR-4 ovarian, 17.7% (inactive); in the assay with SK-OV-3 ovarian, -6.03% (active); with IGROV1 ovarian, -35.3% (active); in the assay with OVCAR-3 ovarian, -61.7% (active). Besides, the growth in the assay on HS 578T breast was 23.9% (inactive); in the assay with NCI/ADR-RES ovarian, -20.3% (active).

`Nc1cc2ccccc2c(=O)n1NC(=O)c1ccccc1`: the growth is 105% (inactive) in the assay on SK-MEL-2 melanoma; 87.6% (inactive) in the assay on EKVX NSCLC; 100% (inactive) in the assay with SN12C renal; 58.3% (inactive) with UO-31 renal; 127% (inactive) in the assay with TK-10 renal; 93.4% (inactive) in the assay with ACHN renal. Further, the growth in the assay on CAKI-1 renal is 83.8% (inactive); with A498 renal, 145% (inactive); with CCRF-CEM leukemia, 98.9% (inactive); with MOLT-4 leukemia it was 93.9% (inactive); in the assay on SR leukemia, 84.3% (inactive); in the assay on RPMI-8226 leukemia it was 94.2% (inactive). The growth is 104% (inactive) in the assay with OVCAR-8 ovarian; 107% (inactive) in the assay on OVCAR-5 ovarian; 98.6% (inactive) with OVCAR-4 ovarian; 93.5% (inactive) in the assay with SK-OV-3 ovarian; 90.2% (inactive) with IGROV1 ovarian; 70.6% (inactive) in the assay on OVCAR-3 ovarian. The results for the growth with HS 578T breast and in the assay on NCI/ADR-RES ovarian were 91.4% (inactive) and 102% (inactive), respectively.

With `COc1cc(C2CC(c3ccc(C(F)(F)F)cc3)=Nc3c(N)nc(N)nc3N2)ccc1Oc1nc(Nc2ccc(F)cc2)nc(N(C)C)n1` (stereo not given), the growth was 59.9% (inactive) in the assay with SK-MEL-2 melanoma; 44.1% (inactive) in the assay on EKVX NSCLC; 50.7% (inactive) with SN12C renal; 41.6% (inactive) in the assay on UO-31 renal; 65.4% (inactive) in the assay with TK-10 renal; 48.3% (inactive) in the assay with ACHN renal. For the same compound, the growth is 40.9% (inactive) in the assay on CAKI-1 renal; 65.6% (inactive) in the assay on A498 renal; 69.4% (inactive) in the assay with CCRF-CEM leukemia; 4.31% (active) in the assay with MOLT-4 leukemia; -25.2% (active) in the assay on SR leukemia; 24.3% (inactive) in the assay on RPMI-8226 leukemia. Besides, the growth was 46.9% (inactive) with OVCAR-8 ovarian; 89.1% (inactive) in the assay with OVCAR-5 ovarian; 37.1% (inactive) with OVCAR-4 ovarian; 90.8% (inactive) in the assay on SK-OV-3 ovarian; 39.8% (inactive) in the assay with IGROV1 ovarian; 76.1% (inactive) in the assay with OVCAR-3 ovarian. Moreover, the growth was 48.9% (inactive) with HS 578T breast and 37% (inactive) in the assay with NCI/ADR-RES ovarian.

Regarding `COc1ccc(C2=Nc3c(N)nc(N)nc3NC(c3ccc(Oc4nc(Nc5ccc(F)cc5)nc(N(C)C)n4)c(OC)c3)C2)cc1` (stereo not given), the growth was 92.4% (inactive) in the assay on SK-MEL-2 melanoma; 67.2% (inactive) with EKVX NSCLC; 90.2% (inactive) with SN12C renal; 52.5% (inactive) in the assay with UO-31 renal; 86.4% (inactive) with TK-10 renal; 99% (inactive) in the assay with ACHN renal. Moreover, the growth in the assay on CAKI-1 renal is 58% (inactive); in the assay with A498 renal it was 68.9% (inactive); in the assay on CCRF-CEM leukemia, 50.1% (inactive); with MOLT-4 leukemia it was 18.4% (inactive); in the assay on SR leukemia, -29.4% (active); in the assay with RPMI-8226 leukemia, 36.2% (inactive). The growth in the assay with OVCAR-8 ovarian is 81.7% (inactive); in the assay with OVCAR-5 ovarian, 108% (inactive); with OVCAR-4 ovarian it was 48.4% (inactive); in the assay on SK-OV-3 ovarian, 93.2% (inactive); in the assay with IGROV1 ovarian, 63.5% (inactive); with OVCAR-3 ovarian it was 82.5% (inactive). Also, the values for the growth in the assay on HS 578T breast and in the assay with NCI/ADR-RES ovarian were 37.6% (inactive) and 62.7% (inactive), respectively.

Regarding `COc1cc(C=O)ccc1OC(=O)c1cc(-c2ccc(C)cc2)n(-c2ccc(S(C)(=O)=O)cc2)n1`, the growth with SK-MEL-2 melanoma is 108% (inactive); in the assay with EKVX NSCLC, 98.8% (inactive); in the assay with SN12C renal it was 99.2% (inactive); with UO-31 renal it was 85.6% (inactive); in the assay on TK-10 renal, 126% (inactive); in the assay with ACHN renal it was 104% (inactive). Also, the growth was 93.5% (inactive) in the assay with CAKI-1 renal; 143% (inactive) in the assay on A498 renal; 96.9% (inactive) in the assay on CCRF-CEM leukemia; 91.4% (inactive) in the assay on MOLT-4 leukemia; 121% (inactive) in the assay on SR leukemia; 94.7% (inactive) in the assay with RPMI-8226 leukemia. The growth in the assay with OVCAR-8 ovarian is 105% (inactive); in the assay on OVCAR-5 ovarian it was 109% (inactive); in the assay on OVCAR-4 ovarian, 105% (inactive); with SK-OV-3 ovarian, 107% (inactive); in the assay on IGROV1 ovarian it was 111% (inactive); with OVCAR-3 ovarian, 119% (inactive). In addition, the results for the growth in the assay with HS 578T breast and in the assay with NCI/ADR-RES ovarian were 116% (inactive) and 107% (inactive), respectively.

For `C#CCN(C)CCCOc1ccc(N(CC)C(=O)c2cc(C(C)C)c(O)cc2O)cc1Cl`, the growth in the assay with SK-MEL-2 melanoma is -57.9% (active); with EKVX NSCLC it was -7.81% (active); in the assay with SN12C renal it was -52.1% (active); in the assay on UO-31 renal it was 8.11% (active); in the assay with TK-10 renal, 11.1% (inactive); with ACHN renal it was 11.6% (inactive). Further, the growth was 9.89% (active) in the assay with CAKI-1 renal; 21.6% (inactive) in the assay on A498 renal; 7.35% (active) in the assay on CCRF-CEM leukemia; -33.6% (active) in the assay with MOLT-4 leukemia; -34.3% (active) in the assay with SR leukemia; -33.5% (active) in the assay on RPMI-8226 leukemia. For the same compound, the growth with OVCAR-8 ovarian was 2.93% (active); in the assay with OVCAR-5 ovarian, 19.7% (inactive); in the assay on OVCAR-4 ovarian, 26.1% (inactive); with SK-OV-3 ovarian, 7.75% (active); in the assay with IGROV1 ovarian, 0.38% (active); with OVCAR-3 ovarian, 20.6% (inactive). The growth in the assay on HS 578T breast was 9.36% (active); with NCI/ADR-RES ovarian, -33.1% (active).
